USP1 inh: USP1/UAF1 (human) deubiquitinase inhibition; O94782; recombinant USP1/UAF1, Ub-Rhodamine cleavage fluorescence; Potency, µM (highest dose often 57.1 µM), for inactives: at the top dose activity change, negative = inhibition, usual class: inhibitors; 0.23% of 390,000 active; AID 743255; also: potency is read from the fitted curve at half-maximal effect; nearly all actives have a fitted effect of over 60% in size
Target sequence (O94782 whole entry, looked up): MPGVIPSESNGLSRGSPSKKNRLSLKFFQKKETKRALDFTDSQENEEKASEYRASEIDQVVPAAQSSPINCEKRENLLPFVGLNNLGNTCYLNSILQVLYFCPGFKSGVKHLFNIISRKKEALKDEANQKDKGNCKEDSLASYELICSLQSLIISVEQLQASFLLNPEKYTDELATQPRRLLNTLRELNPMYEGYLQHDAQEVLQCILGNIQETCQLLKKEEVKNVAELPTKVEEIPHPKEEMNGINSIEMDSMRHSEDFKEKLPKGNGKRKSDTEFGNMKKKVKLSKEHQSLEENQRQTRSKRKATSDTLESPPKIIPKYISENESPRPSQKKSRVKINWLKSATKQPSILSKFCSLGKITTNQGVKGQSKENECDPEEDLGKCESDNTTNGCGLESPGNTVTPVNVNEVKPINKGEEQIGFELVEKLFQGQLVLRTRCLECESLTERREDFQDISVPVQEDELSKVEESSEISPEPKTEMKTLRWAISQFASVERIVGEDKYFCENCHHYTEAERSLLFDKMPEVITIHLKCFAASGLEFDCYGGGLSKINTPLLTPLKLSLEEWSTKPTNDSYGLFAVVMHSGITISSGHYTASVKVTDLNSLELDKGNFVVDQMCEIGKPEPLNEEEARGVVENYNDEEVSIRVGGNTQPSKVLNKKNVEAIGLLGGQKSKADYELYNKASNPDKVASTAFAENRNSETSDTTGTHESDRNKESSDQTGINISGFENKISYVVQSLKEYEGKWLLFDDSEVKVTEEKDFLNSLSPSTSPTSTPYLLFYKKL
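High-throughput fluorogenic screen: 1nM USP1/UAF1 complex, Ub-Rho substrate 150nM final, 50mM HEPES pH 7.8 with 0.5mM EDTA, 0.1 mg/ml BSA, 1mM TCEP and 0.01% Tween-20.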
USP2a inh: inhibitors of human ubiquitin-specific protease USP2a. USP2 core, Ub-CHOP2 coupled fluorogenic reporter, 485/531. Potency, µM (doses to about 38.3 µM), inactives show at the highest dose activity change, negative = inhibition, most hits filed as inhibitors. 0.01% of 330,000 active. AID 463254;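 also: potency is read from the fitted curve at half-maximal effect; plate controls were DMSO wells for no effect and full inhibition by NEM control for full effect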
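Cell-free coupled assay: 10nM USP2 core preincubated 30min RT with compound in Tris-HCl pH 8.0/CaCl2/CHAPS buffer, then 25nM Ub-CHOP2 and 25nM reporter substrate; fluorescence (Ex 485/Em 531) read after 60min RT, normalized to NEM inhibition, concentration-response curves fitted.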
FBPA coupling cs: counter-screen for Giardia aldolase inhibitors: coupling enzyme system; coupling enzyme system counterscreen, AmpLite Red fluorescence; activity change, negative = inhibition, % at 58.2 µM, hits read low; 0.67% of 290,000 active; in the data active = activity change below about -30%
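Activity here indicates interference with the coupling reaction, not aldolase inhibition. Compounds at 57.5 uM final met coupling enzymes for 10 min at RT; substrate and AmpLite Red detection followed, with a 525/598 nm fluorescence read after 20 min.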
PLK1 PBD inh: blocks phosphopeptide binding to human PLK1 polo-box domain | P53350 | Potency, µM, for inactives: max response, negative = inhibition, most hits filed as inhibitors | 2.8% of 360,000 active | AID 720504 | Plk1 PBD binding of FITC phosphopeptide, fluorescence polarization; also: potency is read from the fitted curve at half-maximal effect; series mostly up to about 57 µM; nearly all actives have a fitted effect of over 65% in size
VDR inh: blocks the human vitamin D receptor. VDR-SRC2-3 peptide fluorescence polarization, 2 h. AID 504847. 0.93% of 400,000 active. Potency, µM, for inactives: max response, negative = inhibition, most hits filed as inhibitors; also: potency is read from the fitted curve at half-maximal effect
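Inhibition of the VDR/SRC2-3 peptide interaction is quantified by fluorescence polarization. Compounds (23 nl, pintool) incubate with the reagents for 2 hours at ambient room temperature.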
GALK inhibitor: inhibitors of human galactokinase; 0.007% of 270,000 active; Potency, µM (top dose mostly 57.5 µM), inactives show at the top dose activity change, negative = inhibition, usual class: inhibitors; Purified GALK, Kinase-Glo residual ATP luminescence; AID 1868; P51570; also: potency is read from the fitted curve at half-maximal effect
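Human GALK (5 nM) with 35 uM ATP and 100 uM galactose in 20 mM HEPES pH 8.0, 5 mM MgCl2, 60 mM NaCl, 1 mM DTT, 0.01% BSA. After 1 h at room temperature, leftover ATP was read by Kinase-Glo Plus luminescence.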
Numbers without * were called inactive; ? = inconclusive; . = no result given; ! = not confirmed by another sample. An excerpt weighted towards active compounds, which were near 3.2% of everything screened. Unless noted, calls follow the shape of the dose curve; as a rule, active = well fitted curve in the direction sought with a large enough effect; inconclusive = small, poorly fitted or top-dose-only effect, or another doubt; inactive = no such curve, though single readings can be large; an effect the other way counts as inactive or inconclusive. Unless noted, % is scaled to controls: 0 for no effect and ±100 for the full control effect.

SMILES	USP1 inh	USP2a inh	FBPA coupling cs	PLK1 PBD inh	VDR inh	GALK inhibitor
CN(C)C=Nc1c(Br)cc(Br)c2nonc12	?	9%	-43*	?	?	-1%
O=C(O)COc1ccc(/C=C/c2nc3ccc([N+](=O)[O-])cc3s2)cc1	-17%	2%	0	24µM*	32µM*	-4%
CCOc1ccc(C2NC(=O)C(C#N)=C(S)N2c2cccc(C)c2)cc1OC (centres undefined)	-10%	13%	6	-17%	79µM*	-5%
Oc1ccc(N=Nc2ccc3ccccc3c2)cc1	-21%	-7%	-1	7%	-8%	1%
Cc1ccc(/C(N)=N/OC(=O)CSc2ccccc2)cc1	-14%	-2%	-9	-10%	-7%	7%
CCOC(=O)c1sc(=S)n(-c2ccc(OC)cc2)c1C	-8%	4%	4	-4%	-6%	1%
CC1CCN(Cc2c(O)ccc3c(=O)c(-c4ccc(Cl)cc4)c(C(F)(F)F)oc23)CC1	-21%	.	.	.	-13%	.
CCCNC(=O)Cn1ncc2c3ccccc3n(CCC)c2c1=O	-4%	.	.	.	6%	.
Cc1ccc(C(=O)Nc2sc(C)c(-c3ccccc3)c2C(N)=O)cc1[N+](=O)[O-]	-7%	0%	-7	19µM*	-26%	0%
COc1ccccc1NS(=O)(=O)c1cc(NC(=O)COc2ccccc2F)ccc1N1CCOCC1	-18%	-11%	.	24µM*	?	.
O=C(NCc1ccccn1)C(C(=O)c1cccc([N+](=O)[O-])c1)n1cc(Cl)ccc1=O (centres undefined)	-24%	-1%	-2	3%	-9%	1%
O=C(CCN1C(=O)C2C3C=CC(C3)C2C1=O)NCCc1ccccc1 (centres undefined)	-17%	2%	5	24µM*	-10%	2%
CC1=C(C)/C(=N\OC(=O)/C=C/c2ccccc2)C=CC1=O	-21%	0%	.	3µM*	?	-5%
Cc1c(O)ccc2c3c(c(=O)oc12)CCC(C)C3 (centres undefined)	-8%	-1%	1	-9%	22%	2%
Cc1c(Br)c([N+](=O)[O-])nn1CCCC(=O)Nc1sc2c(c1C#N)CCC2	-11%	2%	0	5.3µM*	?	0%
O=C(CSC1CC(=O)N(CCc2ccccc2)C1=O)Nc1cccc(Cl)c1 (centres undefined)	-21%	0%	0	?	79µM*	0%
Cc1cc(C)n2nc(SCC(=O)N/N=C/c3cccc(Br)c3)nc2n1	?	.	-32*	0%	3%	3%
NSc1nc(N)c2nc(-c3ccccc3)c(-c3ccccc3)nc2n1	-11%	0%	3	13µM*	8.9µM*	-2%
CC(C)(C)S(=O)N1Cc2cn(Cc3ccccc3)c(=O)cc2[C@@H]1CCO (some centres undefined)	-13%	.	.	-20%	-12%	.
COc1cc(C=c2c3ccccc3n3c2cc(-c2ccccc2)[n+]3C)cc(OC)c1OC	2.2µM*	.	.	4.7µM*	-18%	.
NS(=O)(=O)c1ccc(N2C(=O)C3CC=CCC3C2=O)cc1 (centres undefined)	-23%	2%	3	-9%	16%	8%
CN(C)[C@@H]1C(=O)C(C(=O)NCN2CCCC2)=C(O)[C@@]2(O)C(=O)C3=C(O)c4c(O)cccc4[C@@](C)(O)C3CC12 (some centres undefined)	.	-2%	-39*	.	.	-2%
CC(=O)c1cccc(NC(=O)c2cc(=O)[nH]c3ccccc23)c1	-8%	6%	-1	19µM*	4%	-2%
Cc1ccc(NC(=O)NC2CC(=O)N(c3ccc4c(c3)OCCO4)C2)cc1F (centres undefined)	-5%	-2%	.	-1%	-25%	.
NC(=O)c1c(NC(=O)CCCC(=O)O)sc2c1CCCCCC2	-4%	3%	6	27µM*	?	.
SMILES	USP1 inh	USP2a inh	FBPA coupling cs	PLK1 PBD inh	VDR inh	GALK inhibitor
COc1ccc(-c2c(C(C)=O)c(C)nc3sc4c(=O)[nH]nnc4c23)cc1	1%	3%	7	-15%	3%	-4%
COc1ccc(C2NC(=S)N3C(c4ccc(OC)cc4)NC(=S)N23)cc1 (centres undefined)	-10%	5%	2	8.4µM*	-13%	2%
c1ccc(CNc2nc(-c3cccnc3)nc3ccccc23)cc1	-24%	-7%	0	-8%	18µM*!	1%
CCOC(=O)c1c(C)[nH]c(C(=O)COC(=O)c2ccc(F)c(S(=O)(=O)N3CCOCC3)c2)c1C	-1%	-6%	8	27µM*	-6%	1%
Oc1ccc(/C=N/Nc2ccnc3cc(Cl)ccc23)c(O)c1O	?	1%	-23	2.1µM*	-10%	-6%
CSc1cc(-c2ccc(Cl)cc2)c(C(=O)NC(C)C)s1	-20%	0%	-1	3µM*	-24%	0%
CCOc1ccc(C(=S)N2CCCC2)cc1OC	0%	0%	3	-7%	8%	1%
CC(=O)c1cccc(NC(=O)CSc2nc(=O)n(CCN3CCOCC3)c3c2CCC3)c1	-13%	3%	.	-2%	-5%	.
Cc1cc(C(=O)CSc2nnnn2C)c(C)n1-c1ccc2c(c1)OCCO2	-23%	-1%	-45*	-2%	-9%	-1%
Cc1nc2scc(-c3cccs3)c2c(=O)[nH]1	-17%	2%	-1	?	-3%	-3%
Cc1ccc(NC(=S)Nc2ccc3nc(-c4ccccn4)c(-c4ccccn4)nc3c2)cc1C	-26%	26%	-53*	-25%	-20%	-1%
Cc1ccc(NC(=O)c2cnc(SCC(=O)NCC3CCCO3)n(C)c2=O)cc1C (centres undefined)	1%	1%	.	-11%	-29%	.
OCCn1c(CSc2nnc(-c3ccco3)n2-c2ccccc2)nc2ccc(Cl)cc21	-16%	-4%	5	-19%	0%	-3%
Clc1cccc(-c2nc3ccc(Cl)cn3c2Cc2ccccc2)c1	.	.	.	0%	.	.
O=S(=O)(Nc1ccc(Cl)cc1)c1ccc(N2CCOCC2)c(NC(=S)NC2CC2)c1	-8%	4%	2	8.4µM*	79µM*	-2%
CCOc1cccc(CNc2ccc(O)cc2)c1OCc1ccccc1Cl	?	-3%	1	-6%	40µM*!	-2%
O=C1CC(c2nnc(Cc3ccc(F)cc3Cl)o2)CN1c1ccccc1 (centres undefined)	-14%	.	.	.	4%	.

Screens as filed in PubChem BioAssay.
